PLK1 PBD block: PLK1 (human) polo-box domain binding inhibition; P53350; Plk1 PBD binding of FITC phosphopeptide, fluorescence polarization; Potency, µM, most hits filed as inhibitors; 360,000 compounds, 2.8% hits; AID 720504; note: series mostly up to about 57 µM; nearly all actives have a fitted effect of over 65% in size
Pin1 inh: blocks the human prolyl isomerase Pin1; Potency, µM (highest dose often 115 µM), actives largely listed as inhibitors; Pin1 FP peptide displacement, HiFluor488, 10 min; Q13526; 390,000 compounds, 0.009% hits; active = well fitted inhibition curve with a large enough effect in the polarisation, with a control signal flat, not every such curve was filed as active; inconclusive = small, poorly fitted or top-dose-only effect, or effect the other way, or a change in a side signal; inactive = no such curve, though single readings can be large or run the other way; the % refers to the polarisation
Target sequence (Q13526 whole entry, looked up): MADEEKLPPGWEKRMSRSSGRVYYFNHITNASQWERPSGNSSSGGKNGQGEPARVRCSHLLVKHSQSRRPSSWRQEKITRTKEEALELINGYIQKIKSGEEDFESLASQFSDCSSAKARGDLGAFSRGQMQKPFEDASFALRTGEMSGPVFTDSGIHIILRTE
Tb PFK inh-1: inhibitors of T. brucei phosphofructokinase. Potency, µM (top dose mostly 57.5 µM), usual class: inhibitors. 330,000 compounds, 0.17% hits. T. brucei PFK, ADP-Glo luminescence. O15648; note: nearly all actives have a fitted effect of over 60% in size
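Compounds were pin-transferred as a titration series up to 57 uM into substrate buffer (0.5 mM F6P, 0.1 mM ATP, pH 8.0), then 1.25 nM PFK was added and reactions ran 45 min before ADP-Glo detection.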
VDR inhibitor: blocks the human vitamin D receptor | P11473 | VDR-SRC2-3 peptide fluorescence polarization, 2 h | Potency, µM, most hits filed as inhibitors | 400,000 compounds, 0.93% hits | AID 504847
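Signal is fluorescence polarization, reporting how far test compounds block the interaction of VDR with the SRC2-3 coregulator peptide after a 2 h room-temperature incubation.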
TDP1 block: blocks human tyrosyl-DNA phosphodiesterase 1; Q9NUW8; recombinant TDP1, AlphaScreen DNA substrate cleavage; Potency, µM (top dose mostly 130 µM), actives largely listed as inhibitors; 350,000 compounds, 0.28% hits; note: nearly all actives have a fitted effect of over 40% in size
Target sequence (Q9NUW8 whole entry, looked up): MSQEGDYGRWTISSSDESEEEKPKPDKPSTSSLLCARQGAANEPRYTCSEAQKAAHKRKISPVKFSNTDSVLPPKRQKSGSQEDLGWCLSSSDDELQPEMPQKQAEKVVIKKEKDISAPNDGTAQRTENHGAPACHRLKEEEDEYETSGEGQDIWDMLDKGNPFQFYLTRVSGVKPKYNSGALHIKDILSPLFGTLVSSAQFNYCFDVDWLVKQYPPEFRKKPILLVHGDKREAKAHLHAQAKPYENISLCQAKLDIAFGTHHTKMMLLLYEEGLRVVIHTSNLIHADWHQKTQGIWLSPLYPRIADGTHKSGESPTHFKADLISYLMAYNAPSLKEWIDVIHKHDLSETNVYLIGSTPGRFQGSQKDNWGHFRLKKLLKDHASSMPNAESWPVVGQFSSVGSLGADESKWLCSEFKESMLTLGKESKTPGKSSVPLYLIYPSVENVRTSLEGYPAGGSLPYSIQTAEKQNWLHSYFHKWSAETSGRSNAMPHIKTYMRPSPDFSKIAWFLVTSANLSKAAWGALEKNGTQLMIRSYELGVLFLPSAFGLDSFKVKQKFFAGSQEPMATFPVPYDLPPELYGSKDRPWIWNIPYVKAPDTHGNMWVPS
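Tdp1 1 nM final; 15 min RT w/ cpd; substrate 15 nM, 5 min; beads 10 ug/ml, 10 min; AlphaScreen read. Neg ctrl: no enzyme.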
S-ASM inh: inhibitors of human secretory acid sphingomyelinase; P17405; placental ASM, HMU-PC fluorogenic substrate, 60 min; Potency, µM (highest dose often 57.5 µM), most hits filed as inhibitors; 340,000 compounds, 0.006% hits; AID 504937
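HMU-PC0 cleavage (9 uM final) by human placental ASM, 60 min at 37 °C following 10 min compound exposure at RT; stopped at pH 10, fluorescence Ex 386/Em 447 nm.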
Tb PFK KinaseGlo: inhibits T. brucei PFK measured by ATP depletion. shares compounds with Tb PFK inh-1. Tb PFK enzyme, ATP depletion, Kinase-Glo Plus luminescence. Potency, µM (titrated, usually from 57.5 µM). 1,100 compounds, 47% hits; calls by dose curve; note: nearly all actives have a fitted effect of over 60% in size
Tb PFK inh-2: T. brucei PFK enzyme inhibition, hit validation. shares compounds with Tb PFK inh-1. purified T. brucei PFK, ADP-Glo luminescence, 45 min. Potency, µM (highest dose often 57.5 µM), actives largely listed as inhibitors. 1,100 compounds, 41% hits. AID 504637; note: nearly all actives have a fitted effect of over 60% in size
USP1-UAF1 confirm: USP1-UAF1 deubiquitinase inhibition validated | 50 compounds, 50% hits | Ub-Rhodamine cleavage, fluorescence kinetic read | shares compounds with VDR inhibitor | Potency, µM (top dose mostly 56.8 µM), hits mostly inhibitors | AID 540327
VDR inh confirm: confirmation of human vitamin D receptor inhibitors. AID 602199. shares compounds with VDR inhibitor. VDR-coactivator inhibition assay, qHTS confirmation. 840 compounds, 89% hits. Potency, µM, hits mostly inhibitors
VDR FP: confirmation of human VDR-coactivator binding inhibitors, fluorescein label. shares compounds with VDR inhibitor. VDR-coactivator binding, fluorescein fluorescence polarization. Potency, µM (series often up to 57.1 µM), usual class: inhibitors. 840 compounds, 48% hits
VDR bla reporter: inhibits human VDR in beta-lactamase reporter cells; shares compounds with VDR inhibitor; VDR beta-lactamase reporter cells, FRET ratio; cells co-treated with VDR agonist LG190178; Potency, µM (doses to about 46.1 µM), usual class: inhibitors; 840 compounds, 23% hits
VDR viability: cytotoxic in counter-screen for VDR inhibitors; Potency, µM (doses to about 48.3 µM), usual class: cytotoxic; shares compounds with VDR inhibitor; cytotoxicity counter-screen, cell viability, qHTS; 840 compounds, 18% hits; note: nearly all actives have a fitted effect of over 75% in size
TbPYK inh: Trypanosoma brucei pyruvate kinase inhibition, cherry-pick confirmation. shares compounds with PLK1 PBD block. recombinant TbPYK, Kinase-Glo ATP luminescence. Potency, µM (titrated, usually from 76.9 µM), hits mostly inhibitors. 890 compounds, 67% hits. AID 720569; note: nearly all actives have a fitted effect of over 70% in size
TbPYK ADP-Glo: TbPYK inhibition, orthogonal confirmation; shares compounds with PLK1 PBD block; recombinant TbPYK, ADP-Glo luminescence, 60 min; Potency, µM (doses to about 76.9 µM), most hits filed as inhibitors; 890 compounds, 62% hits; note: nearly all actives have a fitted effect of over 75% in size
Of the large screens only hits and unclear results are named; the others gave an inactive call (follow-up assays come after a bar, where shown). Hits are enriched below; roughly 3.1% of the tested compounds scored in any of these assays. Unless noted, calls come from the whole dose curve; as a rule, active = well fitted curve in the direction sought with a large enough effect; inconclusive = small, poorly fitted or top-dose-only effect, or another doubt; inactive = no such curve, though single readings can be large; an effect the other way counts as inactive or inconclusive.

O=C1NC(=O)C(=Cc2ccccc2OCCOc2ccc([N+](=O)[O-])cc2)C(=O)N1	PLK1 PBD block 6µM, VDR inhibitor 45µM | VDR inh confirm 27 | VDR FP 10µM | VDR bla reporter inactive | VDR viability inconclusive
O=C(Nc1ccc2ccccc2c1)c1ccccc1O	Tb PFK inh-1 inconclusive (no result: TDP1 block) | Tb PFK KinaseGlo inactive | Tb PFK inh-2 inconclusive
CC(C)n1c(O)c(C2c3cc(Cl)ccc3Oc3[nH]c(=O)n(C(C)C)c(=O)c32)c(=O)[nH]c1=O (centres undefined)	PLK1 PBD block 1.3µM, VDR inhibitor 8.9µM | VDR inh confirm 4.2 | VDR FP inconclusive | VDR bla reporter 5.2µM | VDR viability inconclusive
Cc1c(N2C(=O)/C(=C\c3ccccc3O)SC2=S)c(=O)n(-c2ccccc2)n1C	PLK1 PBD block 1.7µM, Tb PFK inh-1 21µM, VDR inhibitor inconclusive | Tb PFK KinaseGlo inconclusive | Tb PFK inh-2 inactive | TbPYK inh 4.5µM | TbPYK ADP-Glo 7.9µM
Cc1cc(-n2c(/C=C/c3cccs3)nc3ccccc3c2=O)ccc1Br	none (no result: PLK1 PBD block, Tb PFK inh-1, S-ASM inh)
O=C1NC(=O)N(CCc2ccc(F)cc2)C(=O)/C1=C/c1cccs1	PLK1 PBD block 1.1µM, VDR inhibitor 18µM | VDR inh confirm 9.5 | VDR FP inconclusive | VDR bla reporter inactive | VDR viability inactive
O=C(Nc1ccccc1C(F)(F)F)c1cccn(Cc2ccccc2)c1=O	none (no result: PLK1 PBD block, Tb PFK inh-1, S-ASM inh)
Cn1cccc1/C=C1\C(=O)NC(=O)N(CCC2=CCCCC2)C1=O	Pin1 inh inconclusive
CCCCCn1c(=O)c(C(=O)Nc2nc3ccccc3[nH]2)c(O)c2ccccc21	none (no result: TDP1 block)
O=C1NC(=O)N(CCC2=CCCCC2)C(=O)/C1=C\c1cccs1	PLK1 PBD block 1.1µM, VDR inhibitor 45µM | VDR inh confirm 8.4 | VDR FP inconclusive | VDR bla reporter inactive | VDR viability inactive
C=CCNC(=O)N1CCc2[nH]c3ccc(F)cc3c2C1	Pin1 inh inconclusive, Tb PFK inh-1 inconclusive (no result: TDP1 block) | Tb PFK KinaseGlo inconclusive | Tb PFK inh-2 inconclusive
O=C1NC(=O)N(c2ccccc2)C(=O)/C1=C\c1ccccc1[N+](=O)[O-]	PLK1 PBD block inconclusive, VDR inhibitor 45µM (no result: TDP1 block) | VDR inh confirm 21 | VDR FP 28µM | VDR bla reporter inactive | VDR viability inactive
C[N+]1([O-])[C@@H]2CC(OC(=O)[C@@H](CO)c3ccccc3)C[C@@H]1[C@H]1O[C@H]12 (some centres undefined)	none (no result: PLK1 PBD block, Pin1 inh, Tb PFK inh-1, S-ASM inh)
COc1ccc2[nH]cc(C3=CCNCC3)c2c1	none (no result: PLK1 PBD block, Pin1 inh, Tb PFK inh-1, S-ASM inh) | USP1-UAF1 confirm 53µM
O=C(NCC(F)(F)F)c1ccc(S(=O)(=O)Nc2ccccc2N2CCCC2)cc1	Tb PFK inh-1 inconclusive | Tb PFK KinaseGlo inactive | Tb PFK inh-2 inconclusive
Cc1c(Br)c(O)c(Br)c2sc(=O)oc12	PLK1 PBD block 27µM, Tb PFK inh-1 inconclusive, VDR inhibitor inconclusive | Tb PFK KinaseGlo inactive | Tb PFK inh-2 inactive | TbPYK inh inconclusive | TbPYK ADP-Glo inconclusive
CCOc1ccc(N2C(=O)NC(=O)/C(=C\c3cc(OC)c(OC)cc3[N+](=O)[O-])C2=O)cc1	Pin1 inh inconclusive, VDR inhibitor 32µM | VDR inh confirm 17 | VDR FP 13µM | VDR bla reporter inactive | VDR viability inactive
C(=C/c1ccccc1)/CN1CCN(CCOC(c2ccccc2)c2ccccc2)CC1	none (no result: PLK1 PBD block, Pin1 inh, Tb PFK inh-1, S-ASM inh)
Cc1ccc(O)c(NC2=C(Cl)C(=O)N(Cc3ccccc3)C2=O)c1	PLK1 PBD block 3µM, Tb PFK inh-1 24µM, VDR inhibitor inconclusive | Tb PFK KinaseGlo 11µM | Tb PFK inh-2 19µM | TbPYK inh 16µM | TbPYK ADP-Glo 20µM
COC(=O)[C@@]1(Cc2ccccc2)[C@H]2c3cc(C(=O)N(C)C)[nH]c3C[C@H]2CN1C(=O)c1ccccc1	none (no result: PLK1 PBD block, Pin1 inh, Tb PFK inh-1, VDR inhibitor, S-ASM inh)
COC(=O)CCC(=O)Nc1sc(Cc2ccccc2)c(C)c1C(N)=O	PLK1 PBD block 2.4µM, VDR inhibitor 20µM | VDR inh confirm inconclusive | VDR FP inconclusive | VDR bla reporter inactive | VDR viability inactive
NC(Cc1cc(O)c(O)cc1O)C(=O)O (centres undefined)	Tb PFK inh-1 0.85µM, VDR inhibitor 45µM, TDP1 block 0.18µM (no result: PLK1 PBD block, Pin1 inh, S-ASM inh) | USP1-UAF1 confirm 12µM
Cc1cc(O)c(-c2cc(O)c(C)cc2O)cc1O	PLK1 PBD block 4.7µM, Tb PFK inh-1 12µM, VDR inhibitor 25µM | Tb PFK KinaseGlo 3µM | Tb PFK inh-2 8.5µM | TbPYK inh 32µM | TbPYK ADP-Glo 11µM
COc1ccc(N2C(=O)CS(=O)C(c3ccccc3)C2=O)cc1 (centres undefined)	PLK1 PBD block 2.4µM, Tb PFK inh-1 inconclusive, VDR inhibitor 35µM | Tb PFK KinaseGlo inconclusive | Tb PFK inh-2 inactive | TbPYK inh 13µM | TbPYK ADP-Glo 25µM
CCOC(=O)C1=C(C)c2ccccc2N(C(=O)OC)C1(C)C(=O)OCC (centres undefined)	PLK1 PBD block inconclusive, Tb PFK inh-1 inconclusive, VDR inhibitor inconclusive | Tb PFK KinaseGlo 21µM | Tb PFK inh-2 inconclusive | TbPYK inh 32µM | TbPYK ADP-Glo 40µM
O=C(CCC(=O)N1CCOc2ccc(Cl)cc21)NCCN1CCOCC1	Tb PFK inh-1 inconclusive (no result: TDP1 block) | Tb PFK KinaseGlo inconclusive | Tb PFK inh-2 inconclusive
O=C(O)c1cc2ccccc2oc1=O	none

Screening results as filed in PubChem BioAssay.
